Experimental data reported in PubChem BioAssay (NCATS).
The source made the active and inactive calls. How the calls were made is not given here.

system: HIV-1 nucleocapsid protein NCp7 (binding to TG oligonucleotide); experiment: HIV Nucleocapsid (AID 346); conditions: HIV-1 NC / fluorescein-TGTGTGTG probe, fluorescence polarization;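 further: potency is for inhibitors that block NC binding and lower polarization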
Procedure, shortened: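 NCp7 100 nM + fluorescein TG4xF 10 nM; Hepes pH 7.5/250mM NaCl/1uM ZnCl2/0.004% PEG 20000; 1 hr RT; FP, 45 s exposure; oligo-only wells as negative control.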
Potency means the concentration at half of the fitted maximal effect.

SMILES	Potency
CCNc1ncc2nc(-c3cccs3)c(=O)n(CCC#N)c2n1	6.37 µM (active)
Cn1cc(-c2nc3cnc(N4CCOCC4)nc3n(CCC#N)c2=O)c2ccccc21	> 4 µM (inactive)
O=c1c(-c2ccc(Cl)cc2)nc2cnc(N3CCOCC3)nc2n1Cc1ccc(F)cc1	> 20 µM (inactive)
Cn1cccc1C(=O)N1CCC[C@@]2(CCN(C(=O)Nc3cccc(C#N)c3)C2)C1	> 20 µM (inactive)
COc1ccc(NC(=O)N2CC[C@@]3(CCCN(C(=O)c4cc(C(F)(F)F)cc(C(F)(F)F)c4)C3)C2)cc1	> 20 µM (inactive)
Cc1cnc(CNc2ncnc3ccc(-c4ccc(N(C)C)cc4)cc23)cn1	> 20 µM (inactive)
Cc1noc(C)c1-c1ccc2ncnc(NCc3cccs3)c2c1	> 20 µM (inactive)
N#Cc1ccc(CN2CCC3(CC2)CCN(S(=O)(=O)c2ccccc2)CC3)cc1	> 20 µM (inactive)
CC(C)CN1CC[C@@]2(CCCN(C(=O)c3csnn3)C2)C1	> 20 µM (inactive)
COc1ccc(CNc2ncnc3ccc(-c4ccc5c(c4)OCO5)cc23)c(OC)c1	> 20 µM (inactive)
O=C(Nc1cccc(F)c1)N1CCCC2(CCN(C(=O)c3cnccn3)CC2)C1	> 20 µM (inactive)
COc1cccc(Nc2ncc3nc(-c4cc(F)cc(F)c4)c(=O)n(C4CC4)c3n2)c1	> 4 µM (inactive)
c1nc(N2CCOCC2)c2cc(-c3ccoc3)ccc2n1	> 20 µM (inactive)
COc1cccc(Cn2c(=O)cnc3cnc(N4CCOCC4)nc32)c1	> 20 µM (inactive)
